Inconclusive results are not listed. Entries that show only a call come without a potency. Activity calls are given as the source filed them. The call rests on the fitted dose curve; in most records, active means well fitted curve in the direction sought with a large enough effect; inconclusive means small, poorly fitted or top-dose-only effect, or another doubt; inactive means no such curve, though single readings can be large; an effect the other way counts as inactive or inconclusive.
What was measured:
[1] = biological target: Cytochrome P450 3A7 (Homo sapiens) (UniProt P24462); experiment: Cytochrome P450 family 3 subfamily A member 7 (CYP3A7) small molecule antagonists: luciferase biochemical qHTS assay (AID 1963596); further: nearly all actives have a fitted effect of over 40% in size
Cytochrome P450 3A7 (Homo sapiens), sequence (P24462 whole entry, looked up): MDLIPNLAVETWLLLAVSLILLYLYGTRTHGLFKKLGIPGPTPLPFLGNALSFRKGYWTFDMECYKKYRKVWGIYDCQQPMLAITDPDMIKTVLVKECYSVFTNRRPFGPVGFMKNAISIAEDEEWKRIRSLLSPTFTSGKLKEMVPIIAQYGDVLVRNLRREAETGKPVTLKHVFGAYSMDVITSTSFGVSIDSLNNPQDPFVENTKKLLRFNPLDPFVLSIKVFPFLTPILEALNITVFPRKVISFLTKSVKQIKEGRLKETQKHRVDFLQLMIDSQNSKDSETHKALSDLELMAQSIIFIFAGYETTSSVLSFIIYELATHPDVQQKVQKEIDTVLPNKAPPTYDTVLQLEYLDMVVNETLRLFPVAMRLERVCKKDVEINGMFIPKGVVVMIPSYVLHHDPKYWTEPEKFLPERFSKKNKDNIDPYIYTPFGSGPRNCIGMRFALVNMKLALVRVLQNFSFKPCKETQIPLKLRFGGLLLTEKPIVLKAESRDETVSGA
How it was run: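 Compounds were screened in qHTS format for interference with CYP3A7 turnover of a proluciferin substrate. Reactions ran 1 h at room temperature after NADPH regeneration solution was added, then luciferin product was detected by luminescence.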

[2] = Viability qHTS for spleen associated tyrosine kinase inhibitor (SYKi) naive MV4-11 cells (AID 1963823); further: nearly all actives have a fitted effect of over 40% in size; further: potency means the concentration at half of the fitted maximal effect
How it was run: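 qHTS, SYK inhibitor-naive MV4-11; 500 cells/well; 72 hr compound exposure, 37 C; CellTiter-Glo added, 10 min RT; luminescence read.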

[3] = Viability qHTS for spleen associated tyrosine kinase inhibitor (SYKi) drug resistant MV4-11 cells (AID 1963824); further: nearly all actives have a fitted effect of over 35% in size; further: potency means the concentration at half of the fitted maximal effect
How it was run: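 CellTiter-Glo luminescence, read 10 min after reagent addition, reports viability after a 72 hr compound exposure. Cells are an MV4-11 line made resistant to SYK inhibition, seeded at 500 per well onto compound-containing plates.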

SMILES | Potency [1] | Potency [2] | Potency [3]
Cc1cnn(-c2ccccc2)c1NC(=O)COCc1ccccc1 | inactive | inactive | inactive
O=c1c(-c2ccccc2)c1-c1ccccc1 | inactive | 23700 nM (active) | –
N#Cc1ccc(C(=O)N2CCC3(CC2)N=C(N)c2c(F)ccc(F)c2N3)cn1 | inactive | inactive | inactive
COc1ccc(C(=O)Nc2ncc(-c3ccc(C(=O)O)cc3)s2)cc1 | inactive | 461 nM (active) | 461 nM (active)
COC(=O)c1cc(Br)cnc1N1CCC(NC2CCCCC2)C(O)C1 (stereo not given) | inactive | inactive | –
CNS(=O)(=O)c1ccccc1Nc1nc(Nc2ccc(N3CCN(C)CC3)cc2OC)ncc1Br | inactive | 18.4 nM (active) | 32.6 nM (active)
Nc1c(CC(=O)O)cccc1C(=O)c1ccc(Br)cc1 | inactive | inactive | –
C=CC(=O)Nc1cc(Nc2nccc(-c3c[nH]c4ccccc34)n2)c(OC)cc1N(C)CCN(C)C | inactive | 411 nM (active) | 580 nM (active)
COc1cccc(OC)c1-c1nc(C(=O)N[C@@H](CC(C)C)C(=O)O)cn1-c1ccnc2cc(Cl)ccc12 | inactive | inactive | –
CN1CCN(C(=O)CN[C@@H]2C[C@H]2c2ccc(OCc3ccccc3)cc2)CC1 | inactive | 25900 nM (active) | 25900 nM (active)
O=C(O)CC1CCC(c2ccc(-c3ccc4nc(C(=O)NCc5ccc(OC(F)(F)F)cc5)cn4c3)cc2)CC1 (stereo not given) | inactive | inactive | inactive
CNC(=O)Nc1ccc(OC)c(NC(=O)NC(=O)c2cc(F)c(F)cc2Cl)c1 | inactive | inactive | inactive
COc1ccc(C(=O)NCc2cc(C(C)C)no2)cc1OC1CCN(C)CC1 | inactive | inactive | inactive
COc1cc(N2CCOCC2)ccc1Nc1ncc(Cl)c(Nc2ccccc2NS(C)(=O)=O)n1 | inactive | 103 nM (active) | 206 nM (active)
O=c1cc(CO)occ1O | inactive | inactive | inactive
O=C(Cn1c2ccccc2c2nc3n(c(=O)c21)CCS3)N1CCCC1 | inactive | inactive | inactive
CCOCc1cc(OC)c(-c2ccc(C[C@H](NC(=O)c3c(F)cccc3F)C(=O)O)cc2)c(OC)c1 | inactive | inactive | inactive

SMILES | Potency [1] | Potency [2] | Potency [3]
CC(=O)N1CCN(NC(=O)c2ccc(F)cc2)CC1 | inactive | inactive | inactive
CC(C)(C)C1CCN(C(=O)n2ncc(C(O)(c3ccccc3)c3ccccc3)n2)CC1 | inactive | 20600 nM (active) | 8200 nM (active)
O=C(Nc1cccnn1)N1CCN(c2nccc(-c3ccc(F)c(F)c3)n2)CC1 | inactive | inactive | inactive
CCCCOC(=O)NC(=O)C1c2ccccc2Oc2ccccc21 | inactive | inactive | inactive
Cn1cc(-c2cnc3ccc4ccc(CS(=O)(=O)NCc5ccccn5)cc4c(=O)c3c2)cn1 | inactive | 14600 nM (active) | 11600 nM (active)
COc1cc(C(=O)NC2CCN(C)CC2)ccc1Nc1ncc2c(n1)N(C1CCCC1)CC(F)(F)C(=O)N2C | inactive | 23.1 nM (active) | 10.3 nM (active)
COc1ccc(NC(=O)N2CCc3c2ccc2ccccc32)cc1N1CCN(C)CC1 | inactive | 9200 nM (active) | 8200 nM (active)
CC(=O)SCC(=O)c1ccc(NS(=O)(=O)c2ccc(OCCCN(C)C)cc2)nc1 | inactive | 2590 nM (active) | 2910 nM (active)
C1N2CN3CN1CN(C2)C3 | inactive | inactive | inactive
O=C(NCC(O)CO)c1ccncc1Nc1ccc(I)cc1F (stereo not given) | inactive | 366 nM (active) | 164 nM (active)
CCC(C)(C)C1CCc2c(sc(NC(=O)c3ccc(Br)cc3)c2C#N)C1 (stereo not given) | inactive | inactive | inactive
FC(F)(F)c1cc(C(F)(F)F)c2ccc3nc(-c4nnco4)cn3c2n1 | inactive | inactive | inactive
CC(C)c1cccc(C(C)C)c1NC(=O)Nc1ccc(Sc2ccc([N+](=O)[O-])cc2)cc1 | inactive | 7310 nM (active) | 5170 nM (active)
O=C(Nc1nc2ccccc2n1CCc1ccccc1)c1ccccc1 | inactive | inactive | inactive
CN[C@H](CNC(=O)N1CCC[C@@H]([C@@H](OCCNC(=O)OC)c2cccc(Cl)c2)C1)C[C@H]1CCCOC1 | inactive | inactive | inactive
CC1(C)CC(NC(=O)C(=O)Nc2ccc(Br)cc2)CC(C)(C)N1 | inactive | 3260 nM (active) | 2590 nM (active)

Source: PubChem BioAssay (NCATS)
